In PubChem BioAssay (Tox21) one finds Potency and outcome data, which are given here for 12 compounds.

Active and inactive are the calls of the source. Unless noted, calls come from the whole dose curve; as a rule, active = well fitted curve in the direction sought with a large enough effect in the repeat runs; inconclusive = weak or mixed curves; inactive = no such curve, though single readings can be large; an effect the other way counts as inactive or inconclusive.

Assay [1] in a line: qHTS assay to identify small molecule antagonists of the glucocorticoid receptor (GR) signaling pathway - cell viability counter screen (AID 720693). Note: nearly all actives have a fitted effect of over 55% in size.
Assay [2] in a line: qHTS assay for identifying genotoxic compounds that show differential cytotoxicity against isogenic chicken DT40 cell lines with known DNA damage response pathways - wild type cell line (AID 743012). Note: nearly all actives have a fitted effect of over 60% in size. Note: potency is the fitted concentration of half-maximal effect. In a few lines:
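Viability of DNA repair-proficient chicken DT40 cells was assessed by CellTiter-Glo luminescence following 40 h compound exposure at 37 C/5% CO2.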
(Quantitative high-throughput screening tests each substance at several concentrations.)

Assay [3] in a line: qHTS assay for identifying genotoxic compounds that show differential cytotoxicity against isogenic chicken DT40 cell lines with known DNA damage response pathways - Rev3 mutant cell line (AID 743014). Note: nearly all actives have a fitted effect of over 55% in size. Note: potency is the fitted concentration of half-maximal effect.
Assay [4] can be described thus: qHTS assay for identifying genotoxic compounds that show differential cytotoxicity against isogenic chicken DT40 cell lines with known DNA damage response pathways - Rad54/Ku70 mutant cell line (AID 743015). Note: nearly all actives have a fitted effect of over 60% in size. Note: potency is the fitted concentration of half-maximal effect.
Assay [5] is described as follows: qHTS assay to identify small molecule antagonists of the thyroid receptor (TR) signaling pathway - cell viability counter screen (AID 743064). Note: nearly all actives have a fitted effect of over 50% in size. Note: potency is the fitted concentration of half-maximal effect. In a few lines: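 GH3.TRE-Luc cells, 4 h pre-plating; cpd + T3 1 nM final; 37 °C 23.5 h; CellTiter-Fluor 30 min; fluorescence read.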
Assay [6] can be described thus: qHTS assay to identify small molecule antagonists of the thyroid receptor (TR) signaling pathway (AID 743065). Note: nearly all actives have a fitted effect of over 55% in size. Note: potency is the fitted concentration of half-maximal effect. An outline of the steps:
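GH3.TRE-Luc rat pituitary cells carrying two TR response elements driving luciferase were plated for 4 h, given compound plus 1 nM T3 (final), and incubated 23.5 h at 37 C. ONE-Glo luminescence measured reporter inhibition; CellTiter-Fluor fluorescence tracked cytotoxicity.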

For assay [7], the system named is thyroid hormone receptor (rat, GH3 cells). Put plainly: qHTS assay to identify small molecule agonists of the thyroid receptor (TR) signaling pathway (AID 743066; calls by dose curve).
The target in assay [8] is Estrogen receptor (Homo sapiens) (UniProt P03372). Put plainly: qHTS assay to identify small molecule antagonists of the estrogen receptor alpha (ER-alpha) signaling pathway (AID 743069; active = well fitted curve in the direction sought with a large enough effect in the signal ratio in the repeat runs, not every such curve was filed as active; inconclusive = weak or mixed curves, or effect the other way; inactive = no such curve, though single readings can be large or run the other way; the % refers to the signal ratio; note: potency is the fitted concentration of half-maximal effect). In a few lines: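 A 17beta-estradiol challenge was applied right after compound transfer to ER-alpha-UAS-bla HEK293 cells previously kept in charcoal-stripped serum. Plates stood 18 hr at 37C and 5% CO2; fluorescence was read following 2 hr FRET substrate loading at room temperature.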
Estrogen receptor (Homo sapiens), sequence (P03372 whole entry, looked up): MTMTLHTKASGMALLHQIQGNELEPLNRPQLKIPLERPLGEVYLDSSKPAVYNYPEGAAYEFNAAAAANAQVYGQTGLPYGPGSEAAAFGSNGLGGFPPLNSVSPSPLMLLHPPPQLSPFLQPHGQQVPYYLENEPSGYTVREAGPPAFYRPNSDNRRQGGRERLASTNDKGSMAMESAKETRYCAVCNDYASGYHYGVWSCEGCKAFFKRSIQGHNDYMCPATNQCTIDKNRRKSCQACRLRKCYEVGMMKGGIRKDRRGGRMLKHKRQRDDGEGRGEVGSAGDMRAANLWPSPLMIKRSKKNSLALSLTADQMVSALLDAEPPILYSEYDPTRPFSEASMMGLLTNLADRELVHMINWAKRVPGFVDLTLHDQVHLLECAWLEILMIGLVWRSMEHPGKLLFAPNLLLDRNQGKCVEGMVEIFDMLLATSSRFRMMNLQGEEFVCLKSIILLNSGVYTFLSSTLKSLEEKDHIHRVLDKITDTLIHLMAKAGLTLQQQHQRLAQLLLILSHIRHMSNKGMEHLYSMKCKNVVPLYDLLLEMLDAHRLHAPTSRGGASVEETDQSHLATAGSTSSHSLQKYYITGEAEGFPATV

Assay [9] in a line: qHTS assay to identify small molecule antagonists of the estrogen receptor alpha (ER-alpha) signaling pathway - cell viability counter screen (AID 743074; calls by dose curve;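 note: HEK293 cells carrying ER-alpha-UAS-bla reporter stimulated with 17beta-estradiol; nearly all actives have a fitted effect of over 45% in size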).
In assay [10] the target is Estrogen receptor (Homo sapiens) (UniProt P03372). As to the kind of experiment: qHTS assay to identify small molecule agonists of the estrogen receptor alpha (ER-alpha) signaling pathway (AID 743075; calls by dose curve;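 note: HEK293 GripTite cells with ER-alpha and UAS-driven beta-lactamase reporter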).
Assay [11] has the same target. Put plainly: qHTS assay to identify small molecule agonists of the estrogen receptor alpha (ER-alpha) signaling pathway using the BG1 cell line (AID 743079). Note: nearly all actives have a fitted effect of over 20% in size. Note: potency is the fitted concentration of half-maximal effect.
A short description of assay [12]: qHTS assay to identify small molecule antagonists of the estrogen receptor alpha (ER-alpha) signaling pathway using the BG1 cell line (AID 743080; calls by dose curve;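 note: BG1 cells stimulated with 17beta-estradiol alongside compound; series mostly up to about 70 µM; nearly all actives have a fitted effect of over 25% in size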). In a few lines:
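BG1-Luc-4E2 cells (endogenous full-length ER-alpha, 4xERE luciferase) hormone-starved 5 days in charcoal-stripped FBS, plated 4,000/well for 24 h, then compound plus 17beta-estradiol for 21.5 h at 37 C; ONE-Glo luminescence read.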

Assay [13] in a line: qHTS assay to identify small molecule antagonists of the estrogen receptor alpha (ER-alpha) signaling pathway using the BG1 cell line - cell viability counter screen (AID 743081).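 Note: compound given together with 17beta-estradiol as the ER stimulus; series mostly up to about 70 µM; nearly all actives have a fitted effect of over 45% in size.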
A further assay has as its target Aromatase (Homo sapiens) (UniProt P11511). As to the kind of experiment: qHTS assay to identify aromatase inhibitors (AID 743083). Note: nearly all actives have a fitted effect of over 55% in size. Note: potency is the fitted concentration of half-maximal effect.
The nature of assay [14]: qHTS assay to identify small molecule antagonists of the androgen receptor (AR) signaling pathway using the MDA cell line - cell viability counter screen (AID 743041; note: nearly all actives have a fitted effect of over 45% in size). In a few lines: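 In this qHTS counter assay, fluorescence intensity after CellTiter-Fluor addition indicated viability of MDA-kb2 AR-luc cells given compounds and R1881 for 16 h at 37C.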
Assay [15] is described as follows: qHTS assay to identify small molecule antagonists of the androgen receptor (AR) signaling pathway - cell viability counter screen (AID 743033; note: nearly all actives have a fitted effect of over 45% in size).
Assay [16] addresses Androgen receptor (Homo sapiens) (UniProt P10275). Put plainly: qHTS assay to identify small molecule agonists of the androgen receptor (AR) signaling pathway using the MDA cell line (AID 743040; note: nearly all actives have a fitted effect of over 20% in size). An outline of the steps:
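Cell-based luciferase reporter: MDA-kb2, MMTV promoter (AR + GR response elements). 16 h compound exposure at 37C; ONE-Glo, 30 min RT, luminescence.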

Assay [17] has the same target. Put plainly: qHTS assay to identify small molecule antagonists of the androgen receptor (AR) signaling pathway using the MDA cell line (AID 743042; note: nearly all actives have a fitted effect of over 55% in size). In a few lines:
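MDA-kb2 cells (human breast carcinoma, stably carrying an MMTV-luciferase reporter responsive to AR and GR) were plated at 3,000 cells/well and preincubated 5 hr at 37C, then given compound plus R1881 agonist for 16 h. ONE-Glo luminescence was read.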

For assay [18] the target is unchanged. As to the kind of experiment: qHTS assay to identify small molecule antagonists of the androgen receptor (AR) signaling pathway (AID 743035; active = well fitted inhibition curve with a large enough effect in the signal ratio in the repeat runs, not every such curve was filed as active; inconclusive = weak or mixed curves, or effect the other way; inactive = no such curve, though single readings can be large or run the other way; the % refers to the signal ratio). An outline of the steps: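 Reporter HEK293 cells were exposed to compounds and R1881 overnight (16 h, 37C); beta-lactamase activity was then quantified by FRET fluorescence.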
For assay [19] the target is unchanged. Put plainly: qHTS assay to identify small molecule agonists of the androgen receptor (AR) signaling pathway (AID 743036; active = well fitted activation curve with a large enough effect in the signal ratio in the repeat runs, with a control signal flat, not every such curve was filed as active; inconclusive = weak or mixed curves, or effect the other way; inactive = no such curve, though single readings can be large or run the other way; the % refers to the signal ratio). In a few lines:
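AR-bla HEK293 cells, 2,000/well; 4 h preincubation 37C/5% CO2; compound (DMSO) 16 h at 37C; LiveBLAzer B/G FRET substrate 2 h RT; fluorescence intensity read-out.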

Androgen receptor (Homo sapiens), sequence (P10275 whole entry, looked up): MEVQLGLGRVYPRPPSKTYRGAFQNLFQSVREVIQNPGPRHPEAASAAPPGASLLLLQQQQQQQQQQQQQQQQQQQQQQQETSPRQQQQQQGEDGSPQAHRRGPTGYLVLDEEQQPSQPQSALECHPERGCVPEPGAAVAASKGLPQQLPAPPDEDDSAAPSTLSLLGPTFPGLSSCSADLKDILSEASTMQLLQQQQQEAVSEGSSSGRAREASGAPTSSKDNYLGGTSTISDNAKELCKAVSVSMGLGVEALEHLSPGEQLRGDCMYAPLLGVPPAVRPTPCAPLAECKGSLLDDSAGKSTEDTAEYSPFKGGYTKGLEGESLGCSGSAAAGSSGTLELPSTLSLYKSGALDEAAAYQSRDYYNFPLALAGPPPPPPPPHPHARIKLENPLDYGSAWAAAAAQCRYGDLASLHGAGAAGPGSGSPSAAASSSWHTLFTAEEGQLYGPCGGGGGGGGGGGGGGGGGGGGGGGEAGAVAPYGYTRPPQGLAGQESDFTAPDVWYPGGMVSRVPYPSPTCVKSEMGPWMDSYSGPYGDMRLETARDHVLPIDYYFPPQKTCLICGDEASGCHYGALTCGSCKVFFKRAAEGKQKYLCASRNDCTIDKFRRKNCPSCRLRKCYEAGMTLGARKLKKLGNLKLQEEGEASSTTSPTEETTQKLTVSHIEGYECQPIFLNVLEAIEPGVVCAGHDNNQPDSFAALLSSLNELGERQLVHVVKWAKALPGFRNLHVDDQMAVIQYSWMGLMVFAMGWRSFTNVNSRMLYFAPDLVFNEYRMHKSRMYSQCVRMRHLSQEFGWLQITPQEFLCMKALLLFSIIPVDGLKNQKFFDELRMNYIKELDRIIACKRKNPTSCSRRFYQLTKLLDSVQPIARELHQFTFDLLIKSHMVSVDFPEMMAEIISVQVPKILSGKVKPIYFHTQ
Aromatase (Homo sapiens), sequence (P11511 whole entry, looked up): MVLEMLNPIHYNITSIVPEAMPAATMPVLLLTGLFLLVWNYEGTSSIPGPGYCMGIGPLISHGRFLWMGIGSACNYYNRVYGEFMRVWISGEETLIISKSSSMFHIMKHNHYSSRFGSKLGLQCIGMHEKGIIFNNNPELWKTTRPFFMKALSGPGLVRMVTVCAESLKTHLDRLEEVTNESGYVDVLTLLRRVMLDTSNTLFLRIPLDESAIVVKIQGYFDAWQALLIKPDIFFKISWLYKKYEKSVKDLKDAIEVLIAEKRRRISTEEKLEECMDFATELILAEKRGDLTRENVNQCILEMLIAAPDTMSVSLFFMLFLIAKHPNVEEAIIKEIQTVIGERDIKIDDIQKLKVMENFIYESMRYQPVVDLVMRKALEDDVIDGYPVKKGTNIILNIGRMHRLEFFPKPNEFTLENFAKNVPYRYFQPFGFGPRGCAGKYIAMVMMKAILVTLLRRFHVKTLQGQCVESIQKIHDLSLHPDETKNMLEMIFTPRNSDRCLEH

`CCOP(=S)(OCC)SCSCC`: the Potency entry in assay [1], in assay [5], in assay [6], in assay [7], in [8] and in [9] was “inactive” each time. For the same compound, the Potency entry (in assay [10]; in [12]; in assay [13]; with Aromatase (Homo sapiens)) was “inactive” throughout. Moreover, the Potency in assay [2] was 54.5 µM (active); in assay [3], 27.3 µM (active); in [4] it was 48.6 µM (active); in assay [11], 30.6 µM (active).
For the compound `CC(c1ccc(O)cc1)(c1ccc(O)cc1)c1ccc(O)cc1`, the Potency result in assay [1], in assay [14] and in [13] was “inactive” in each case. The Potency in [2] was 27.3 µM (active); in assay [3], 38.6 µM (active); in assay [4], 54.5 µM (active); in [6] it was 61.1 µM (active); in [8], 21.9 µM [inconclusive] (active); in assay [11], 27.3 µM (active).
With `COC1=CC(=O)O[C@@H](CCc2ccccc2)C1`, the Potency entry in assay [1], in assay [2], in assay [3], in assay [15], in assay [16] and in assay [14] was “inactive” in each case. Moreover, the Potency entry in assay [17], in [5], in [6], in assay [7], in assay [9] and in assay [13] was “inactive” each time. Moreover, the Potency result in the assay with Aromatase (Homo sapiens) was “inactive”.
Take `Clc1ccc(C(OCCN2CCCCC2)c2ccccc2)cc1` (stereo not given): the Potency entry in [1], in assay [7], in assay [8], in [9], in assay [10] and in [11] was “inactive” throughout. In addition, the Potency result (in assay [12]; in assay [13]; with Aromatase (Homo sapiens)) was “inactive” throughout. The Potency is 3.59 µM (active) in assay [2], 11.4 µM (active) in assay [3], 10.1 µM (active) in assay [4] and 9.02 µM (active) in [5].
`CC[C@H]1C[C@H]2[C@@H]3CCC4=CC(=O)CC[C@@H]4[C@H]3CC[C@]2(C)[C@H]1O`: the Potency result (in assay [1]; in assay [14]; in assay [5]; in [7]; in assay [10]; in the assay with Aromatase (Homo sapiens)) was “inactive” in each case. The Potency is 16.8 µM (active) in assay [2], 29.8 µM (active) in assay [3], 21.1 µM (active) in assay [4] and 10.6 µM (active) in assay [11].
In the case of `CCC(COC(=O)c1cc(OC)c(OC)c(OC)c1)(c1ccccc1)N(C)C` (stereo not given), the Potency result in assay [1], in assay [14], in assay [5], in [7], in assay [9] and in assay [13] was “inactive” throughout. Also, the Potency is 5.96 µM (active) in [2], 3.35 µM (active) in [3] and 6.68 µM (active) in assay [4].
In the case of `CC(C)N(C(=O)COc1nnc(C(F)(F)F)s1)c1ccc(F)cc1`, the Potency result in [1], in [14], in assay [7], in assay [8], in [9] and in assay [10] was “inactive” each time. Also, the Potency entry (in [11]; in assay [12]; in [13]; with Aromatase (Homo sapiens)) was “inactive” in each case. The Potency in assay [2] was 15.4 µM (active); in assay [3], 13.7 µM (active); in assay [4] it was 15.4 µM (active).
In the case of `CCC(Cl)CCl` (stereo not given), the Potency result in assay [1], in assay [2], in assay [3], in assay [4], in assay [14] and in [5] was “inactive” each time. In addition, the Potency result in assay [7], in assay [8], in [9], in assay [10], in assay [11] and in assay [12] was “inactive” in each case. The Potency result (in assay [13]; in the assay with Aromatase (Homo sapiens)) was “inactive” each time.
With `Oc1ccc(Cl)c(Cl)c1Cl`, the Potency result in assay [1], in [2], in assay [3], in [4], in assay [6] and in assay [7] was “inactive” in each case. In addition, the Potency entry (in [9]; in assay [13]; in the assay with Aromatase (Homo sapiens)) was “inactive” each time.
Turning to `CCOP(=O)(OCC)Oc1ccc([N+](=O)[O-])cc1`, the Potency result in [1], in assay [2], in assay [3], in [4], in assay [5] and in assay [6] was “inactive” in each case. Moreover, the Potency result in assay [7], in assay [9] and in [13] was “inactive” in each case.
Turning to `Clc1ccc(C2(Cn3cncn3)CC(Br)CO2)c(Cl)c1` (stereo not given), the Potency entry in [1], in assay [14], in assay [5], in assay [7], in assay [9] and in assay [10] was “inactive” throughout. Further, in assay [13], the Potency result is “inactive”. In addition, the Potency in assay [2] was 8.58 µM (active); in assay [3] it was 8.58 µM (active); in [4] it was 12.1 µM (active); with Aromatase (Homo sapiens), 17.1 µM (active).
As to `CCCCC(CC)COP(=O)(Oc1ccccc1)Oc1ccccc1` (stereo not given), the Potency entry in [1], in assay [2], in assay [18], in [16], in assay [14] and in [17] was “inactive” each time. In addition, the Potency entry in assay [7], in assay [8], in assay [9], in assay [10], in [11] and in [12] was “inactive” throughout. The Potency entry (in assay [13]; with Aromatase (Homo sapiens)) was “inactive” each time. Besides, in assay [3], the Potency is 48.6 µM (active). The result in assay [19] was inactive.
